# Columns and labels:
# Experiment in all cases: DAPPL (digital affinity profiling via proximity ligation, sequencing); 10 mM Tris-HCl pH 7.5, 50 mM NaCl, 1 mM DTT, 4% glycerol, room temperature, 30 min; GST-TFs on glutathione beads, 16-mer random dsDNA library, 0.1% formaldehyde crosslink after washing; high values mean tight binding
# FEV = molecular target: T1, FEV (Homo sapiens, UniProt Q99581 1-238); settings: protein: recombinant; tags: N-terminal GST; dsDNA, one strand shown
# T1 sequence: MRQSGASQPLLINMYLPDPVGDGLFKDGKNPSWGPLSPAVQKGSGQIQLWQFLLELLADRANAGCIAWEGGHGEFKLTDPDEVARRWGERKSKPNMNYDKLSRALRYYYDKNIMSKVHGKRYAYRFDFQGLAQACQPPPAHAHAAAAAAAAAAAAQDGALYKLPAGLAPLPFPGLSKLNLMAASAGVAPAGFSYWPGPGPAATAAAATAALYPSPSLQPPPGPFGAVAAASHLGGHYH
# In short: (§1)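 Yeast served to express human transcription factors as GST fusions, which were then captured on glutathione beads and labelled with DNA barcodes. Pooled with a tag-only sample, they were incubated with 200 nmole of a 16-mer random double-stranded DNA library for 30 min at room temperature in Tris/NaCl/DTT/glycerol buffer, washed, crosslinked with 0.1% formaldehyde, ligated by proximity, amplified by PCR and sequenced. Dividing each hexamer's read frequency for a factor by its frequency for the tag-only sample gives the binding signal.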
# ETV5 = ETV5 (Homo sapiens, UniProt P41161 1-510); settings: protein: recombinant; tags: N-terminal GST; dsDNA, one strand shown
# In short: as §1
# HSF1 = HSF1 (Homo sapiens, UniProt Q00613 1-529); settings: protein: recombinant; tags: N-terminal GST; chain copies: 3; dsDNA, one strand shown
# In short: as §1
# SPIC = molecular target: T2, SPIC (Homo sapiens, UniProt Q8N5J4 1-248); settings: protein: recombinant; tags: N-terminal GST; dsDNA, one strand shown
# T2 sequence: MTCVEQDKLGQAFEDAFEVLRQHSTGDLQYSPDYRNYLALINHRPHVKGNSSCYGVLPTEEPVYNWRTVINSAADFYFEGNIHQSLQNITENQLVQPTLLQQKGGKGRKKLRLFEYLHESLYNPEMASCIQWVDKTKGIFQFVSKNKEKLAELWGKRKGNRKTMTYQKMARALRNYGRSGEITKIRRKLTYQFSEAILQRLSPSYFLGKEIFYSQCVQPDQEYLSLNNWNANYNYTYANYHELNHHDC
# In short: as §1
# ELF4 = ELF4 (Homo sapiens, UniProt Q99607 1-663); settings: protein: recombinant; tags: N-terminal GST; dsDNA, one strand shown
# In short: as §1
# ELK4 = molecular target: T3, ELK4 (Homo sapiens, UniProt P28324-2 1-405); settings: protein: recombinant; tags: N-terminal GST; dsDNA, one strand shown
# T3 sequence: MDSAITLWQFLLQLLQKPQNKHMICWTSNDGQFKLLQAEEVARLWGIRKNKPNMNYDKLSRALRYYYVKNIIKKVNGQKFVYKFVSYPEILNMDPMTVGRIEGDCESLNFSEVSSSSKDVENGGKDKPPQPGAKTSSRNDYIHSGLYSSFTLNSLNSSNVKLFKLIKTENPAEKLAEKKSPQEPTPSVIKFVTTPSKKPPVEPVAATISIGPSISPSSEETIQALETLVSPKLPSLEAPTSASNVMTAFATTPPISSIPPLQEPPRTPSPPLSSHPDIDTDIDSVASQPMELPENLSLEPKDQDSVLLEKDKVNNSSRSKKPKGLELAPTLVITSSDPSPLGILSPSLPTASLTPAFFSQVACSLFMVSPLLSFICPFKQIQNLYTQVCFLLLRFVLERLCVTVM
# In short: as §1
# ETV2 = molecular target: T4, ETV2 (Homo sapiens, UniProt O00321 1-342); settings: protein: recombinant; tags: N-terminal GST; dsDNA, one strand shown
# T4 sequence: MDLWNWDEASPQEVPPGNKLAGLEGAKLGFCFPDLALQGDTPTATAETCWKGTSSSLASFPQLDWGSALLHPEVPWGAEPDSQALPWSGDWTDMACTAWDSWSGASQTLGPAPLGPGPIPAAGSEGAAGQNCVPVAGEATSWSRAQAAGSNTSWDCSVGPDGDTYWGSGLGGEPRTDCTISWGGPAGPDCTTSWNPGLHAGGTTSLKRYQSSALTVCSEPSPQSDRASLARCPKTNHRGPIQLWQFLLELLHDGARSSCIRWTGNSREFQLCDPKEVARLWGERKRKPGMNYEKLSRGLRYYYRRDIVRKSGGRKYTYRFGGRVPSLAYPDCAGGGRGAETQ
# In short: as §1
# ELF3 = molecular target: T5, ELF3 (Homo sapiens, UniProt P78545 1-371); settings: protein: recombinant; tags: N-terminal GST; dsDNA, one strand shown
# T5 sequence: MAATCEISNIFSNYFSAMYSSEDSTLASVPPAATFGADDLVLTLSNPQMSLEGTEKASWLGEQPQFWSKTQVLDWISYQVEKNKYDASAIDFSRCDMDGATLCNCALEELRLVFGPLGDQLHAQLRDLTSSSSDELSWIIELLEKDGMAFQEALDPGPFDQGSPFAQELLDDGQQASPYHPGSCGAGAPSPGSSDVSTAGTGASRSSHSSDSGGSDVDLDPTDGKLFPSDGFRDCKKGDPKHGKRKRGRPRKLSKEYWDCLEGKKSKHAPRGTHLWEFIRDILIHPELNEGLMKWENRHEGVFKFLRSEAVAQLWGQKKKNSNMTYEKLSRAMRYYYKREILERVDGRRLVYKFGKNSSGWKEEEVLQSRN
# In short: as §1
# CRX = CRX (Homo sapiens, UniProt O43186 1-299); settings: protein: recombinant; tags: N-terminal GST; dsDNA, one strand shown
# In short: as §1
# ETV1 = ETV1 (Homo sapiens, UniProt P50549 1-477); settings: protein: recombinant; tags: N-terminal GST; dsDNA, one strand shown
# In short: as §1
# ERF = molecular target: T6, ERF (Homo sapiens, UniProt P50548 1-548); settings: protein: recombinant; tags: N-terminal GST; dsDNA, one strand shown
# T6 sequence: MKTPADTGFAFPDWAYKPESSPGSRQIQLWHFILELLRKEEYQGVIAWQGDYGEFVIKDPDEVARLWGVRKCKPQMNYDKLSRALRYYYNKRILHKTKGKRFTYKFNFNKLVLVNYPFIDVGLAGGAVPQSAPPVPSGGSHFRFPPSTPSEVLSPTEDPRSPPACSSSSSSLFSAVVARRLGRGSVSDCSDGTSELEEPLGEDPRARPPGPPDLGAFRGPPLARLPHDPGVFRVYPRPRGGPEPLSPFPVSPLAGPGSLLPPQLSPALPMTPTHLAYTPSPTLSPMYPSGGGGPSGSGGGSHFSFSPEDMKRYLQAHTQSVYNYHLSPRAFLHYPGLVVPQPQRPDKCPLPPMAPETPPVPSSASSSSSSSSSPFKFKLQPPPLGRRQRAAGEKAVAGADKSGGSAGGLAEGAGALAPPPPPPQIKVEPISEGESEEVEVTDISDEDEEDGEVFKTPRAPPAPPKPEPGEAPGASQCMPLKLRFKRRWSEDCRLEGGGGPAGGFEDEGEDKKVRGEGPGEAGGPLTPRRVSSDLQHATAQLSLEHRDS
# In short: as §1
# ETV3L = molecular target: T7, ETV3L (Homo sapiens, UniProt Q6ZN32 1-361); settings: protein: recombinant; tags: N-terminal GST; dsDNA, one strand shown
# T7 sequence: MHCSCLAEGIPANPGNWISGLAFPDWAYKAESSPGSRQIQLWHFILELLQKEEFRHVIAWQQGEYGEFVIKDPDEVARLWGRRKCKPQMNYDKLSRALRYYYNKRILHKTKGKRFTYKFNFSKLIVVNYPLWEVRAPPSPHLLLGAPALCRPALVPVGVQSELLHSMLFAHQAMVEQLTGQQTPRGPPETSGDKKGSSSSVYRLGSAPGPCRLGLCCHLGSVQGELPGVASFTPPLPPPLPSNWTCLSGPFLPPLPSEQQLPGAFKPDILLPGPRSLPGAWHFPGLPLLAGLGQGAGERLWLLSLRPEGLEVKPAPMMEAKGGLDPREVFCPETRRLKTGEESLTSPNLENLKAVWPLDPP
# In short: as §1
# ETS2 = molecular target: T8, ETS2 (Homo sapiens, UniProt P15036 1-469); settings: protein: recombinant; tags: N-terminal GST; dsDNA, one strand shown
# T8 sequence: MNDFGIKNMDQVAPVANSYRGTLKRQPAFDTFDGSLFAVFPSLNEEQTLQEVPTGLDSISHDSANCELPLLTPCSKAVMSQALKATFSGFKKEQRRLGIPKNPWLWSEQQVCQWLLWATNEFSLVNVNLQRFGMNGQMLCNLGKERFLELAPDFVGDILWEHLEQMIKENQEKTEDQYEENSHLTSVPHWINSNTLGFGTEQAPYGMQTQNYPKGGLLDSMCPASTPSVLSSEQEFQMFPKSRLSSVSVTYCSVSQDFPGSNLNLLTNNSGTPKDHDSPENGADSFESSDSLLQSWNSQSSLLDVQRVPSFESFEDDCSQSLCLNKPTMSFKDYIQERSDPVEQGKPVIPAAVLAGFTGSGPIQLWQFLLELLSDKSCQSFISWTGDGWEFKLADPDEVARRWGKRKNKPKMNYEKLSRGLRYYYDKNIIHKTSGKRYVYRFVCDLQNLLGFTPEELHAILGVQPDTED
# In short: as §1
# SPDEF = molecular target: T9, SPDEF (Homo sapiens, UniProt O95238 1-335); settings: protein: recombinant; tags: N-terminal GST; dsDNA, one strand shown
# T9 sequence: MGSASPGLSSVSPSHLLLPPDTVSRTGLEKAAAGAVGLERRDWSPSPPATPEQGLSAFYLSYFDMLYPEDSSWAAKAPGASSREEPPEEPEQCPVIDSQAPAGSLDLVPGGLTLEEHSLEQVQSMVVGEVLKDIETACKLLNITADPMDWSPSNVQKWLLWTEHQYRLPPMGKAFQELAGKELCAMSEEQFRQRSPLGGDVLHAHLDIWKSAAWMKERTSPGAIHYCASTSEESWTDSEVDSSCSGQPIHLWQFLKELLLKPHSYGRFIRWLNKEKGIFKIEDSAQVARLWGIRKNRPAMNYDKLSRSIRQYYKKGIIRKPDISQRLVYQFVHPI
# In short: as §1
# ETV7 = molecular target: T10, ETV7 (Homo sapiens, UniProt Q9Y603 1-341); settings: protein: recombinant; tags: N-terminal GST; dsDNA, one strand shown
# T10 sequence: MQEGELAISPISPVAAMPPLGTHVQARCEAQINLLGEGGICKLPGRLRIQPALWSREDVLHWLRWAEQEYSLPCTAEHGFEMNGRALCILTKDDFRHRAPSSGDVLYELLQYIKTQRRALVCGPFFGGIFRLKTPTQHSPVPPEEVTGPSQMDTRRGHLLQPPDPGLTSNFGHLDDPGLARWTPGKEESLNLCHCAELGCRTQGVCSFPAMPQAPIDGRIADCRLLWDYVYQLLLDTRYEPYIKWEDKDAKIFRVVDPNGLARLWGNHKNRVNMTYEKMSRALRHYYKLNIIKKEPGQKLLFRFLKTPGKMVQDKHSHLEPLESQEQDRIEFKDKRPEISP
# In short: as §1
# ELF5 = molecular target: T11, ELF5 (Homo sapiens, UniProt Q9UKW6-2 1-255); settings: protein: recombinant; tags: N-terminal GST; dsDNA, one strand shown
# T11 sequence: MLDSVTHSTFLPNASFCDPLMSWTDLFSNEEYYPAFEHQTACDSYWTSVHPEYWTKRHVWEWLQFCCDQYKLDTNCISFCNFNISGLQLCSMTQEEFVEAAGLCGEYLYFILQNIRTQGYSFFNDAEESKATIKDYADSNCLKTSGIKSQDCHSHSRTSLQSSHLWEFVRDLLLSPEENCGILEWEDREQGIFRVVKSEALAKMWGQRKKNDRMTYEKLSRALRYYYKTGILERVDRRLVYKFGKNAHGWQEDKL
# In short: as §1
# ETV3 = molecular target: T12, ETV3 (Homo sapiens, UniProt P41162-2 1-143); settings: protein: recombinant; tags: N-terminal GST; dsDNA, one strand shown
# T12 sequence: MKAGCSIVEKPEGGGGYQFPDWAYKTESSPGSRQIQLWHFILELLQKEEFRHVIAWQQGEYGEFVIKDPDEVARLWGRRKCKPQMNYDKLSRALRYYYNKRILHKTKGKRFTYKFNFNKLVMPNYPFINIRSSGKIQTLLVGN
# In short: as §1
# ETV6 = ETV6 (Homo sapiens, UniProt P41212 1-452); settings: protein: recombinant; tags: N-terminal GST; dsDNA, one strand shown
# In short: as §1
# Chain of ETV5 (P41161 whole entry): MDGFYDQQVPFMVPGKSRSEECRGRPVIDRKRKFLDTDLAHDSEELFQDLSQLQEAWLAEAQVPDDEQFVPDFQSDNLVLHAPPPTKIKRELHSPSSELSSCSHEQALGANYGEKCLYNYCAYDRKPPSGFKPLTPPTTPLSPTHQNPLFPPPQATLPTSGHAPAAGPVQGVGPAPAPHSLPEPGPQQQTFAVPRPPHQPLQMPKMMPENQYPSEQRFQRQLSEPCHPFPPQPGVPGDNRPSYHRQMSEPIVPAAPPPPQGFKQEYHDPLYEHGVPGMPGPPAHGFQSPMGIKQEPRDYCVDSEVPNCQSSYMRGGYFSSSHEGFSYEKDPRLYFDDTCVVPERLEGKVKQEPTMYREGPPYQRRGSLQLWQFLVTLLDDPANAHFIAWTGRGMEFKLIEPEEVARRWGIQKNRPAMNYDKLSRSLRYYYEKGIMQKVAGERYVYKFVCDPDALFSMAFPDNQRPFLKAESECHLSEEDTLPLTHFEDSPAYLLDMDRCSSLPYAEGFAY
# Chain of HSF1 (Q00613 whole entry): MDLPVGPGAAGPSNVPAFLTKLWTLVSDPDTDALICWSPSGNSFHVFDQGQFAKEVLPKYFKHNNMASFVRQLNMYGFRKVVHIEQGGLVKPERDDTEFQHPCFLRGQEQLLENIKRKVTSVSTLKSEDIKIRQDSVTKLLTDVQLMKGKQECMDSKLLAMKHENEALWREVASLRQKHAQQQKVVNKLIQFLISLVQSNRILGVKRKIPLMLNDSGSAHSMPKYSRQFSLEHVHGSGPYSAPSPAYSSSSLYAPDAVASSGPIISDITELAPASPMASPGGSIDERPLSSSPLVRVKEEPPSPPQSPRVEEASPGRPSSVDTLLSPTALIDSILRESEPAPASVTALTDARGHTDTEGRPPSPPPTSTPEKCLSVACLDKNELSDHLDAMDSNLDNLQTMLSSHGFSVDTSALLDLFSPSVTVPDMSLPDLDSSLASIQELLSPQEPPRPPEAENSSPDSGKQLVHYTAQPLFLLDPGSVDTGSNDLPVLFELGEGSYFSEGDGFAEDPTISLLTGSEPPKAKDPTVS
# Chain of ETV1 (P50549 whole entry): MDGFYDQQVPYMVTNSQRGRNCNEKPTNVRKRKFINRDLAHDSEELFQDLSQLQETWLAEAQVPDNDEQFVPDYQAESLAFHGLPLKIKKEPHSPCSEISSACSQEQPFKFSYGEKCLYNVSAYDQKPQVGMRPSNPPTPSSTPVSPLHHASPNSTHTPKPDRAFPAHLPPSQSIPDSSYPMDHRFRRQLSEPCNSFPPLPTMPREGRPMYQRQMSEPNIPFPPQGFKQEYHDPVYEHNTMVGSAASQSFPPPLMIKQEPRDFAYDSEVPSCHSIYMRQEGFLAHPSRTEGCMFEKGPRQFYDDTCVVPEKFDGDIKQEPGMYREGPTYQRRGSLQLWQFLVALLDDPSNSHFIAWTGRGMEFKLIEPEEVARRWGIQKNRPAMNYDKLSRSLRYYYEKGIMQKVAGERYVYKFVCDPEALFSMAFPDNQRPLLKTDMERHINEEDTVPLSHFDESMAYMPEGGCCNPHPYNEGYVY
# Chain of ELF4 (Q99607 whole entry): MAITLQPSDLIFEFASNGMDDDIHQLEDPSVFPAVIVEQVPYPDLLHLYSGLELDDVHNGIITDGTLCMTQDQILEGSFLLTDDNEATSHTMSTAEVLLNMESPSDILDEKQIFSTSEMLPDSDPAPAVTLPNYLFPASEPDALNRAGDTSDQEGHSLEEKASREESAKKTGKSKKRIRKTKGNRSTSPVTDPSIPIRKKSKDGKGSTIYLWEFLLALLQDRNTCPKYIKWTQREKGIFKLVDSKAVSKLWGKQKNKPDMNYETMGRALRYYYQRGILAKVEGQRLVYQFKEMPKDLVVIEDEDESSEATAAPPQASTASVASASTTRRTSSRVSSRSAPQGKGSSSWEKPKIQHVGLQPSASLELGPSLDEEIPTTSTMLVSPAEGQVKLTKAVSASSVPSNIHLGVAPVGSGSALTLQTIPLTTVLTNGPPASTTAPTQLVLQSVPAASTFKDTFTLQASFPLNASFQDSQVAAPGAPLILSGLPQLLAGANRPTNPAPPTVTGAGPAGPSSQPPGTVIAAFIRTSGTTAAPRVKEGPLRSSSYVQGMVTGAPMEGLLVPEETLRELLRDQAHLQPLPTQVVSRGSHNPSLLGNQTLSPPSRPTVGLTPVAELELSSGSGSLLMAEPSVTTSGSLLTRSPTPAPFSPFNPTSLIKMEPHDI
# Chain of ETV6 (P41212 whole entry): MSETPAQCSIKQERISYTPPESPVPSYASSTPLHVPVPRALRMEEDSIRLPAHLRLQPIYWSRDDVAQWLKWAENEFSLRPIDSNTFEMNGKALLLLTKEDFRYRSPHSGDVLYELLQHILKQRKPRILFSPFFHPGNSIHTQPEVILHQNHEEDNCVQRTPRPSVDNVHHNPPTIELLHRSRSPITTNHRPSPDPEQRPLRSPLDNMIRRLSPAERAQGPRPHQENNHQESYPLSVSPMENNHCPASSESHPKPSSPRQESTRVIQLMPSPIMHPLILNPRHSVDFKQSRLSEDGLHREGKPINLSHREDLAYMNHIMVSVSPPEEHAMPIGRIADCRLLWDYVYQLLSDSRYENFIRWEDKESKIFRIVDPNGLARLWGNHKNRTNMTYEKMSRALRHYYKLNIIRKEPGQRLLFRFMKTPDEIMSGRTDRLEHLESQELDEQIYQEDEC
# Chain of CRX (O43186 whole entry): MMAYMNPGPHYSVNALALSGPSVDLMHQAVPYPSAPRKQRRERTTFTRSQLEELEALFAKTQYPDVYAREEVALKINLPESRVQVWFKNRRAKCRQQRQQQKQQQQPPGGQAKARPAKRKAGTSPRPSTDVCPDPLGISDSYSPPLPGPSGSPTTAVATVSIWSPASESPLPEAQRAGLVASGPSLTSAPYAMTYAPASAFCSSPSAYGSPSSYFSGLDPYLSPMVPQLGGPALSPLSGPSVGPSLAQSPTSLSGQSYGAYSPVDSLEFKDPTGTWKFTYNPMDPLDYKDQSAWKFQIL
sequence,measurement,setting,value
TACTAA,binding signal,FEV,"1.16 fold enrichment (6-mer frequency, TF over GST control)"
same,binding signal,ETV5,"1.18 fold enrichment (6-mer frequency, TF over GST control)"
same,binding signal,HSF1,"1.51 fold enrichment (6-mer frequency, TF over GST control)"
same,binding signal,SPIC,"1.24 fold enrichment (6-mer frequency, TF over GST control)"
same,binding signal,ELF4,"1.32 fold enrichment (6-mer frequency, TF over GST control)"
same,binding signal,ELK4,"1.4 fold enrichment (6-mer frequency, TF over GST control)"
same,binding signal,ETV2,"1.1 fold enrichment (6-mer frequency, TF over GST control)"
same,binding signal,ELF3,"1.27 fold enrichment (6-mer frequency, TF over GST control)"
same,binding signal,CRX,"2.1 fold enrichment (6-mer frequency, TF over GST control)"
same,binding signal,ETV1,"1.29 fold enrichment (6-mer frequency, TF over GST control)"
same,binding signal,ERF,"1.2 fold enrichment (6-mer frequency, TF over GST control)"
same,binding signal,ETV3L,"1.23 fold enrichment (6-mer frequency, TF over GST control)"
same,binding signal,ETS2,"1.21 fold enrichment (6-mer frequency, TF over GST control)"
same,binding signal,SPDEF,"1.22 fold enrichment (6-mer frequency, TF over GST control)"
same,binding signal,ETV7,"1.35 fold enrichment (6-mer frequency, TF over GST control)"
same,binding signal,ELF5,"1.25 fold enrichment (6-mer frequency, TF over GST control)"
same,binding signal,ETV3,"1.19 fold enrichment (6-mer frequency, TF over GST control)"
same,binding signal,ETV6,"1.24 fold enrichment (6-mer frequency, TF over GST control)"

# Source: paper PMC7862700, “An all-to-all approach to the identification of sequence-specific readers for epigenetic DNA modifications on cytosine”
